Molecules are shown by their SMILES. Results filed as inconclusive are left out. A structure can be active in one record and inactive in another. Active and inactive are the calls of the source. Unless noted, calls follow the shape of the dose curve; as a rule, active = well fitted curve in the direction sought with a large enough effect in the repeat runs; inconclusive = weak or mixed curves; inactive = no such curve, though single readings can be large; an effect the other way counts as inactive or inconclusive.

Test [1] in a line: qHTS assay to identify small molecule antagonists of the androgen receptor (AR) signaling pathway using the MDA cell line in the presence of 0.5 nM R1881 - cell viability counter screen (AID 1259242). Also: nearly all actives have a fitted effect of over 45% in size. The method in brief:
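MDA-kb2 cells (human breast carcinoma, stably carrying MMTV-luciferase reporter) were exposed to compounds with 0.5 nM R1881 (final) for 16 hr at 37C, 0% CO2; viability then read as live-cell protease fluorescence (CellTiter-Fluor, 30 min) in the same wells.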
In general terms: Quantitative high-throughput screening tests each substance at several concentrations.

Test [2] concerns the target Estrogen receptor (Homo sapiens) (UniProt P03372). The experiment in a line: qHTS assay to identify small molecule antagonists of the estrogen receptor alpha (ER-alpha) signaling pathway using the BG1 cell line in the presence of 0.1 nM 17-beta-estradiol (AID 1259244). Also: nearly all actives have a fitted effect of over 50% in size. Also: potency is read from the fitted curve at half-maximal effect. The method in brief: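 VM7Luc4E2 cells (endogenous full-length ER-alpha, stable 4xERE-luciferase) were grown 5 days in phenol red-free medium with charcoal-stripped FBS, then exposed 22 h at 37C to compounds plus 0.1 nM (final) 17beta-estradiol; ONE-Glo luminescence read-out.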

A short description of test [3]: qHTS assay to identify small molecule phospholipidosis (PLD) inducers (AID 1259344; active = well fitted curve in the direction sought with a large enough effect; an effect the other way counts as inactive or inconclusive). The method in brief: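 Phospholipidosis is scored by imaging LipidTOX-stained pits in HepG2 cells exposed to compound for 24 h at 37 C; pit counts and integrated intensities per well and per cell serve as outputs.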
A short description of test [4]: qHTS assay to identify small molecule HDAC inhibitors (AID 1259364). Also: nearly all actives have a fitted effect of over 45% in size. Also: potency is read from the fitted curve at half-maximal effect. The essentials: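 Wild-type HCT-116 cells were plated overnight, exposed to compounds for 2 h at 37 °C, then given HDAC-Glo class I/II luminogenic reagent for 30 min at room temperature before luminescence was read.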
The nature of test [5]: qHTS assay to identify small molecule HDAC inhibitors - cell viability counter screen (AID 1259365). Also: series mostly up to about 92 µM; nearly all actives have a fitted effect of over 50% in size. The method in brief: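 Following a 2hr exposure of overnight-plated wild-type HCT-116 cells to DMSO-delivered compounds, CellTiter-Glo was added and luminescence recorded after 30min at room temperature.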
Test [6] can be described thus: qHTS assay to identify small molecule agonists of the sonic hedgehog signaling (Shh) pathway - cell viability counter screen (AID 1259366). Also: nearly all actives have a fitted effect of over 50% in size. Also: potency is read from the fitted curve at half-maximal effect. The essentials: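 After a 4hr attachment at 37C, NIH/3T3 cells bearing an integrated Gli1-driven luciferase reporter were dosed with compounds. Treatment lasted 24hr, with the final hour including CellTiter-Fluor for a fluorescence viability measurement.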

Test [7] in a line: qHTS assay to identify small molecule antagonists of the sonic hedgehog signaling (Shh) pathway - cell viability counter screen (AID 1259367). Also: nearly all actives have a fitted effect of over 55% in size. Also: potency is read from the fitted curve at half-maximal effect. The essentials:
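Cells: 3T3 Gli1-Luc, 2,000/well, 4 hr pre-incubation. Compounds in DMSO, then conditioned medium. Incubation 24 hr, 37C, 5% CO2. CellTiter-Fluor at 23 hr, 1 hr, fluorescence.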

A short description of test [8]: qHTS assay to identify small molecule agonists of the sonic hedgehog signaling (Shh) pathway (AID 1259368; calls by dose curve; also: series mostly up to about 92 µM; nearly all actives have a fitted effect of over 15% in size). The method in brief: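 NIH/3T3-derived 3T3Gli1-Luc cells carrying a stably integrated Gli1 response element–firefly luciferase reporter were plated, left 4 hr at 37 C, then given compounds in DMSO for 24 hr. Luminescence was read 30 min after adding luciferase reagent.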

The target in test [9] is Estrogen receptor beta (Homo sapiens) (UniProt Q92731). Kind of test: qHTS assay to identify small molecule agonists of the estrogen receptor beta (ER-beta) signaling pathway (AID 1259377; active = well fitted activation curve with a large enough effect in the signal ratio in the repeat runs, not every such curve was filed as active; the % refers to the signal ratio). The essentials: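 In HEK293T cells bearing a UAS-beta-lactamase reporter under ER-beta control, DMSO-delivered compounds were incubated for 16 hr at 37C. Activity was detected as fluorescence 2 hours after LiveBLAzer B/G FRET substrate addition.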
Estrogen receptor beta (Homo sapiens), sequence (Q92731 whole entry, looked up): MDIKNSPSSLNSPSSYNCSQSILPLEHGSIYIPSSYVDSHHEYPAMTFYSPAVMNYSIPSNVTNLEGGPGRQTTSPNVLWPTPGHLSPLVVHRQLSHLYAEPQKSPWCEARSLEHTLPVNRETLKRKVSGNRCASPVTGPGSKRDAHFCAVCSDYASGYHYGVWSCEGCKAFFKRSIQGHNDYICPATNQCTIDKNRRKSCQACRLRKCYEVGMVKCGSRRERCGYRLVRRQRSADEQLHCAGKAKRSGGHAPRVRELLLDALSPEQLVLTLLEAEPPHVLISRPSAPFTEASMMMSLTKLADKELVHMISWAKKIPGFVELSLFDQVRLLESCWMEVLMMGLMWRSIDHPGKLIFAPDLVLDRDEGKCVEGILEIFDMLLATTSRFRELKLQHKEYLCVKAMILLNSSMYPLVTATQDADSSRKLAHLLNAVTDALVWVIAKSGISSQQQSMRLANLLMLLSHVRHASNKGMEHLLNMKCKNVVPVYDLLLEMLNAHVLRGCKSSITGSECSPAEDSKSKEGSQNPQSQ

The target is the same in test [10]. The experiment in a line: qHTS assay to identify small molecule antagonists of the estrogen receptor beta (ER-beta) signaling pathway (AID 1259378; active = well fitted inhibition curve with a large enough effect in the signal ratio in the repeat runs, not every such curve was filed as active; the % refers to the signal ratio). The method in brief: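 Antagonist mode: compounds added to beta-lactamase reporter HEK293T ER-beta-UAS cells stimulated with E2 (1nM final), 16 hr at 37C. LiveBLAzer B/G FRET substrate, 2 hours room temperature, fluorescence read-out.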

A short description of test [11]: qHTS assay to identify small molecule agonists of the androgen receptor (AR) signaling pathway in the presence of an antagonist - cell viability counter screen (AID 1259379). Also: series mostly up to about 92 µM; nearly all actives have a fitted effect of over 25% in size. The method in brief:
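MDA-kb2 human breast carcinoma cells (stable MMTV-luciferase, AR/GR responsive) were seeded 3,000 cells/well, pre-incubated 5 hr at 37C without CO2, then given 3.0uM nilutamide and compounds at 15 concentrations for 16 hr. Viability was read by CellTiter-Fluor fluorescence.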

Test [12] in a line: qHTS assay to identify small molecule agonists of the estrogen receptor beta (ER-beta) signaling pathway - cell viability counter screen (AID 1259380). Also: nearly all actives have a fitted effect of over 30% in size. Also: potency is read from the fitted curve at half-maximal effect. The method in brief:
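ER-beta-UAS-bla HEK293T cells in medium with 2% charcoal-stripped FBS were preincubated 6 hr at 37C, dosed with compound in DMSO for 16 hr, then after the bla read, CellTiter-Glo was added for 30 min at room temperature; luminescence recorded.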

The nature of test [13]: qHTS assay to identify small molecule antagonists of the estrogen receptor beta (ER-beta) signaling pathway - cell viability counter screen (AID 1259382). Also: nearly all actives have a fitted effect of over 55% in size. Also: potency is read from the fitted curve at half-maximal effect. The method in brief: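 ER-beta-UAS-bla HEK293T cells (2,000/well, 2% charcoal-stripped FBS) were pre-incubated 6 hr at 37C, then given compound plus 1nM final 17-beta-estradiol for 16 hr. Viability was read in the same wells by CellTiter-Glo luminescence after 30 min at room temperature.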

Test [14] deals with Estrogen receptor (Homo sapiens) (UniProt P03372). The experiment in a line: qHTS assay to identify small molecule agonists of the estrogen receptor alpha (ER-alpha) signaling pathway in the presence of an antagonist (AID 1259383; calls by dose curve; also: nearly all actives have a fitted effect of over 15% in size; also: potency is read from the fitted curve at half-maximal effect; as to activation: top concentration of the series differs between compounds). The method in brief:
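VM7Luc4E2 cells (endogenous full-length ER-alpha, 4×ERE-luciferase) were precultured 5 days in phenol red-free medium with 10% charcoal-stripped FBS, given 10.0nM ICI-182,780 (final), then treated with compounds at 15 concentrations for 22hr at 37C; luminescence read with ONE-Glo.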

Test [15] deals with Thyrotropin receptor (Homo sapiens) (UniProt P16473). The experiment in a line: qHTS assay to identify small molecule antagonists of the thyroid stimulating hormone receptor (TSHR) signaling pathway (AID 1259385; calls by dose curve; also: nearly all actives have a fitted effect of over 20% in size). The method in brief:
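Antagonist mode: compound-treated TSHR-expressing HEK293 cells were stimulated with 1.5 ng/mL TSH (final) in presence of Ro20-1724 for 30 min at RT. HTRF cAMP detection after 1 h; each compound tested at 15 concentrations, triplicate.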

Test [16] is described as follows: qHTS assay to identify small molecule agonists of the estrogen receptor alpha (ER-alpha) signaling pathway in the presence of an antagonist - cell viability counter screen (AID 1259386). Also: nearly all actives have a fitted effect of over 30% in size. Also: potency is read from the fitted curve at half-maximal effect. The essentials: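 VM7Luc4E2 cells (endogenous full-length ER-alpha, 4×ERE-luciferase) were held 5 days in phenol red-free medium with 10% charcoal-stripped FBS, plated, then given 10.0nM ICI-182,780 and compounds at 15 concentrations for 22hr at 37C; viability read by CellTiter-Fluor fluorescence.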

The nature of test [17]: qHTS assay to identify small molecule antagonists of the sonic hedgehog signaling (Shh) pathway (AID 1259369; calls by dose curve; also: nearly all actives have a fitted effect of over 45% in size; also: potency is read from the fitted curve at half-maximal effect). The method in brief: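 NIH/3T3-derived 3T3Gli1-Luc cells with stably integrated Gli1-Luc reporter were preincubated 4hr at 37 C, then given compounds in DMSO plus Shh conditioned medium and incubated 24hr. Firefly luciferase luminescence read after 30min reagent at room temperature.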

Test [18] can be described thus: qHTS assay to identify small molecule agonists or antagonists of the thyroid stimulating hormone receptor (TSHR) signaling pathway - wild type cell line counter screen (AID 1259384; calls by dose curve). The method in brief:
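Counter screen in untransfected Hek293: compounds (15-point titration, triplicate) plus phosphodiesterase inhibitor Ro20-1724 added after 18 h plating; 30 min RT. Intracellular cAMP via competitive d2/cryptate immunoassay, 1 h incubation.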

For test [19], the target named is Androgen receptor (Homo sapiens) (UniProt P10275). Kind of test: qHTS assay to identify small molecule agonists of the androgen receptor (AR) signaling pathway in the presence of an antagonist (AID 1259381; calls by dose curve; also: nearly all actives have a fitted effect of over 15% in size). The essentials: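 MDA-kb2 human breast carcinoma cells carrying an MMTV-luciferase reporter (AR- and GR-responsive) were treated with compounds at 15 concentrations plus 3.0uM final nilutamide for 16hr at 37C without CO2; luminescence was read after ONE-Glo addition.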
Androgen receptor (Homo sapiens), sequence (P10275 whole entry, looked up): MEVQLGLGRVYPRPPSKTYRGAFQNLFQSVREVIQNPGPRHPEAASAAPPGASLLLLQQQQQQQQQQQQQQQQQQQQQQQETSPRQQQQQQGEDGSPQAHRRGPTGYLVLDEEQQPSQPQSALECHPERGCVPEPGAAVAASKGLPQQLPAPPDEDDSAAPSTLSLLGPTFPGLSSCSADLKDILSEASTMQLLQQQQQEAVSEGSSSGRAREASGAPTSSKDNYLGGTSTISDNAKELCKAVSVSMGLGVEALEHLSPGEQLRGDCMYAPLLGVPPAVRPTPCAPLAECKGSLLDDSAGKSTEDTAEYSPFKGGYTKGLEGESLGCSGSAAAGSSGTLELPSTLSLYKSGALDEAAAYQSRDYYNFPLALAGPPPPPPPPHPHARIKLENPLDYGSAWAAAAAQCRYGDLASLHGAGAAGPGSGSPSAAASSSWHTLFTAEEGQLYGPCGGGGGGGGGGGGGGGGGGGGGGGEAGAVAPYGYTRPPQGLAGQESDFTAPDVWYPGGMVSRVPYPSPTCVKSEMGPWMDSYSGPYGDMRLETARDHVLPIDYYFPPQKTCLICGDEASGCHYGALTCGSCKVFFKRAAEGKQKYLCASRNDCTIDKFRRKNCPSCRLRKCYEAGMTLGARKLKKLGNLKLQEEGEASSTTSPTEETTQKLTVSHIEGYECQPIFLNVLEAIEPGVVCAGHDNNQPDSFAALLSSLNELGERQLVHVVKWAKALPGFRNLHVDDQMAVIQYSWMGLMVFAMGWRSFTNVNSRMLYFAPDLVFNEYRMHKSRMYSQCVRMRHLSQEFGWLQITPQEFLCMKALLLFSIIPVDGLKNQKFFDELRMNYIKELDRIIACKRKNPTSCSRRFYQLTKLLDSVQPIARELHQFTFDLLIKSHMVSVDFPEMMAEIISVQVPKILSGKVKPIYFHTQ

Estrogen receptor (Homo sapiens), sequence (P03372 whole entry, looked up): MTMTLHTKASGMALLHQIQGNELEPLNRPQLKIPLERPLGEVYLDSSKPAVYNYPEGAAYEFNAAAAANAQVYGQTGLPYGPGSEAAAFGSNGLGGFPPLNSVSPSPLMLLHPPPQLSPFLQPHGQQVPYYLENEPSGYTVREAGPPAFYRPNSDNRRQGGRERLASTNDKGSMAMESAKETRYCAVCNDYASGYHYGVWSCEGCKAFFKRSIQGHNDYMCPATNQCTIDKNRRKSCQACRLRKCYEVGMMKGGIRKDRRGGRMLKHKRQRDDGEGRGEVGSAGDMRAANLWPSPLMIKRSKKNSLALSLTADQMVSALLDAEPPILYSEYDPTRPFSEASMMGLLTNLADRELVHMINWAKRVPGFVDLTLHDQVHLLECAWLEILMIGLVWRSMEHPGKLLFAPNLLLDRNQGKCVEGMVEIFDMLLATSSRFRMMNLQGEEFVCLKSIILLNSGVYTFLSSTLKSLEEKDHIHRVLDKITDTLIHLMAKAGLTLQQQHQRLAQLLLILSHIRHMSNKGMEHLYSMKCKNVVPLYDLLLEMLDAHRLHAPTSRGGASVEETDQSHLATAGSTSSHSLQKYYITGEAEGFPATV
Thyrotropin receptor (Homo sapiens), sequence (P16473 whole entry, looked up): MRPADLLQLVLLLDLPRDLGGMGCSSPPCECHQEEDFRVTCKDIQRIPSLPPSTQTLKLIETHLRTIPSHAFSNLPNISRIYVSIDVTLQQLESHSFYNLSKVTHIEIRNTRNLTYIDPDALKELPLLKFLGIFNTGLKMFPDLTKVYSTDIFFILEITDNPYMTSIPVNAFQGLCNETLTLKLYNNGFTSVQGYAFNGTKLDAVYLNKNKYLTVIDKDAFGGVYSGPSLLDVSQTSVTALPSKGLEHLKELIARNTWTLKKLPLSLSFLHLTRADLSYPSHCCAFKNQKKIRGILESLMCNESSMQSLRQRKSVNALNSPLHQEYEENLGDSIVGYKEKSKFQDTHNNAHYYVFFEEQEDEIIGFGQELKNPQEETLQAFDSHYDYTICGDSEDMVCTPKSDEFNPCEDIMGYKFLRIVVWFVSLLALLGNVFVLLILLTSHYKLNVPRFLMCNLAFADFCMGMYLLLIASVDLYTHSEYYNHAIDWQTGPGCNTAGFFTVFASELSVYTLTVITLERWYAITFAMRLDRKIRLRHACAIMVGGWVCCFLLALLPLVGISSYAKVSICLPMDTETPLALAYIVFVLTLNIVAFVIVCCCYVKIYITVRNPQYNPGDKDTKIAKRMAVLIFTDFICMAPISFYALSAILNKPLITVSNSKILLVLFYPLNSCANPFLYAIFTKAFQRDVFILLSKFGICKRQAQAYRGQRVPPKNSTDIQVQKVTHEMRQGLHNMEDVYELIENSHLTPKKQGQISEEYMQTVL

As for `NC(=O)NS(=O)(=O)c1ccc(N)cc1`, the Potency entry in [1], in test [2], in test [3], in test [4], in [5] and in test [6] was “inactive” throughout. Also, the Potency result in [7], in test [8], in test [9], in [10], in [11] and in test [12] was “inactive” throughout. Moreover, the Potency entry in test [13], in test [14], in [15] and in test [16] was “inactive” in each case.
Consider `COC(=O)C1=C(C)NC(C)=C(C(=O)OCC(C)C)C1c1ccccc1[N+](=O)[O-]` (stereo not given), for which the Potency entry in test [1], in test [3], in test [4], in [5], in test [8] and in [11] was “inactive” throughout. Further, the Potency result in [13], in [14] and in test [15] was “inactive” throughout. The Potency was 48.6 µM (active) and inactive in test [2]; 30.6 µM (active) in test [6]; 61.1 µM (active) in [7]; 12.2 µM (active) in test [17]; 54.5 µM (active) and inactive in [16]. For the same compound, the call in test [18] was inactive.
Turning to `Cn1cc(C(=O)[C@@H]2CCc3nc[nH]c3C2)c2ccccc21`, the Potency result in test [1], in test [2], in test [3], in test [4], in test [5] and in test [6] was “inactive” in each case. The Potency result in test [8], in test [9], in test [10], in test [11], in test [13] and in test [14] was “inactive” throughout. The Potency result in test [15] and in test [16] was “inactive” each time. For the same compound, the Potency in test [17] is 15 µM (active). Besides, the compound was called inactive in [18].
As for `CCCN(CCC)C(=O)C(CCC(=O)OCCCN1CCN(CCOC(=O)Cc2c(C)n(C(=O)c3ccc(Cl)cc3)c3ccc(OC)cc23)CC1)NC(=O)c1ccccc1` (stereo not given), the Potency result in [1], in [2], in test [4], in test [5], in test [8] and in test [11] was “inactive” throughout. In test [19], the Potency entry was “inactive”. Further, the Potency in test [6] is 11.9 µM (active); in test [7], 10.6 µM (active); in [17] it was 9.44 µM (active); in test [12], 10.6 µM (active); in test [13], 13.3 µM (active); in [14], 11.9 µM (active). Further, the Potency in [16] was 21.1 µM (active). The outcome in [18] was inactive.
With `CCCC/C=C/CCCCO`, the Potency result in test [1], in test [2], in [4], in [5], in test [6] and in test [7] was “inactive” throughout. The Potency result in test [8], in test [17], in [11], in test [13], in [14] and in test [15] was “inactive” throughout. The Potency entry in [16] is “inactive”. In addition, the compound was called inactive in test [18].
On to `O=C1CCCCCN1SSN1CCCCCC1=O`, for which the Potency entry in test [1], in test [2], in test [4], in test [5], in test [8] and in [9] was “inactive” each time. In addition, the Potency result in test [11], in test [12], in test [13], in test [14], in test [15] and in [16] was “inactive” throughout. For the same compound, the Potency was 19.3 µM (active) in test [6], 54.5 µM (active) in test [7] and 9.69 µM (active) in test [17].
On to `Clc1ccc2cc3ccccc3cc2c1`, for which the Potency result in [1], in test [2], in [5], in test [6], in [7] and in [8] was “inactive” throughout. Moreover, the Potency entry in test [17], in test [11], in [12], in test [19], in test [13] and in [14] was “inactive” in each case. Moreover, the Potency entry in test [16] is “inactive”. Further, the Potency in test [4] is 54.4 µM (active).

The values are drawn from PubChem BioAssay (Tox21).
